Screening results from PubChem.
JMJD2A Tudor inh: inhibitors of human JMJD2A Tudor domain; AlphaScreen JMJD2A-Tudor / H3K4me3 peptide binding; O75164; actives 4.4% (n = 390,000); Potency, µM (doses to about 114 µM), for inactives: at the highest dose activity change, negative = inhibition, usual class: inhibitors; further: on the % scale 0 is the no-effect control and ±100 the full control effect; nearly all actives have a fitted effect of over 50% in size
Target sequence (O75164 whole entry, looked up, the tested form may be a part): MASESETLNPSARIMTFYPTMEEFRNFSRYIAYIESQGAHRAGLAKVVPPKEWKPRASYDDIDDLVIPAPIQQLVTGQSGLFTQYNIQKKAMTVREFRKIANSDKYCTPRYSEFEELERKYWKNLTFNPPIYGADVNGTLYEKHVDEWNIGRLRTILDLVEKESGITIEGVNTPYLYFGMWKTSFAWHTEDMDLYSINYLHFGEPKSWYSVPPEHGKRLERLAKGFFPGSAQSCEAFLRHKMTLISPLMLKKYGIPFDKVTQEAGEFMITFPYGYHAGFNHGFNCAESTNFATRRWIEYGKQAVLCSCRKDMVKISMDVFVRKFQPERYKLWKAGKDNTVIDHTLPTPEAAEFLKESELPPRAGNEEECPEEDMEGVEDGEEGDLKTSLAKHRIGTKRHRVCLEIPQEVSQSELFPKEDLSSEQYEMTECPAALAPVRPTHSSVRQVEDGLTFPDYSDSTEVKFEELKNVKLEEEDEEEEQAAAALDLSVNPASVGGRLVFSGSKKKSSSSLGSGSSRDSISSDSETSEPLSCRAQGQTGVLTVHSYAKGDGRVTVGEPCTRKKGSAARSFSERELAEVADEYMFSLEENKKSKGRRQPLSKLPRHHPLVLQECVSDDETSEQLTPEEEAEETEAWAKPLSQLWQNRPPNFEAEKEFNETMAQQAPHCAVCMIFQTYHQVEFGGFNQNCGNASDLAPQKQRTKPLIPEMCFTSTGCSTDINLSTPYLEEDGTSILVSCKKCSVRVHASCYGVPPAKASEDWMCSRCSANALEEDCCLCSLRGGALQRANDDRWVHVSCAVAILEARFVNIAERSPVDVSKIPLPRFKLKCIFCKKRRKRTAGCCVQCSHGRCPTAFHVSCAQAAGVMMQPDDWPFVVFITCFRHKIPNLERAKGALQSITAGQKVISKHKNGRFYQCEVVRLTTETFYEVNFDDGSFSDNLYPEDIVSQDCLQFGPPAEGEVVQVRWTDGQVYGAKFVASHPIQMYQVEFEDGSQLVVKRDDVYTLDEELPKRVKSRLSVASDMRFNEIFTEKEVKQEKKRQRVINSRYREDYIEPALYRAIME
G9a block: inhibitors of human histone lysine methyltransferase G9a | AID 504332 | actives 8.8% (n = 350,000) | Potency, µM (doses to about 102 µM), without a hit: at the highest dose activity, negative = inhibition, most hits filed as inhibitors | Q96KQ7 | G9a H3K9 monomethylation, AlphaScreen, 2 h; further: on the % scale 0 is the no-effect control and ±100 the full control effect; nearly all actives have a fitted effect of over 75% in size
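Quantitative HTS format: methyltransferase activity on a biotin-tagged H3K9 peptide is measured by AlphaScreen, using a rabbit anti-monomethyl-H3K9 antibody with streptavidin donor and anti-IgG acceptor beads. Final levels are 20 nM enzyme, 500 nM peptide, 20 uM SAM; 2 h RT.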
HP1b chromo inh: inhibitors of HP1-beta chromodomain binding to methylated histone tails. P83916. AlphaScreen HP1-beta / biotin-H3K9me3 peptide binding. Potency, µM (top dose mostly 114 µM), for the others: at the top dose activity change, negative = inhibition, actives largely listed as inhibitors. actives 0.56% (n = 390,000). AID 540317; further: nearly all actives have a fitted effect of over 70% in size
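Compound inhibition of the preformed complex between 50 nM HP1-beta and 50 nM biotinylated H3K9me3 peptide was read by AlphaScreen. Buffer was PBS pH 7.4 with 0.01% Tween-20. Incubations ran 30 min at room temperature, with 10 ug/mL donor/acceptor beads.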
L3MBTL1 block: inhibitors of human L3MBTL1 | actives 0.66% (n = 230,000) | AlphaScreen L3MBTL1–H3K9me1 peptide binding | Potency, µM (highest dose often 57.1 µM), for the others: at the top dose activity, negative = inhibition, usual class: inhibitors; further: on the % scale 0 is the no-effect control and ±100 the full control effect; nearly all actives have a fitted effect of over 60% in size
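Read-out is AlphaScreen signal from streptavidin donor and nickel chelate acceptor beads (10 ug/mL final each) bridging L3MBTL1 (50 nM) and biotinylated K9-monomethylated H3(1-15) peptide (75 nM), after 30 min compound exposure at room temperature.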
Sfp inh: inhibitors of Bacillus subtilis Sfp phosphopantetheinyl transferase; Q9F4F7; Biochemical Sfp PPTase activity, qHTS; Potency, µM, inactives show largest response in the series, negative = inhibition, hits mostly inhibitors; actives 3.5% (n = 310,000); AID 1490;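 further: the enzyme is Sfp with the accession as filed and its product quenches rhodamine fluorescence; 0% = enzyme reaction without inhibitor and -100% = no enzyme wells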
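Fluorescence-quenching assay: 15 nM Sfp-PPTase preincubated 15 min at room temperature with compound, then 5 uM rhodamine-CoA and 12.5 uM BHQ-2-labelled YbbR peptide added. Fluorescence (ex 525/em 598 nm) read at start and after 30 min; difference gives rate.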
BAZ2B inh: blocks human BAZ2B. actives 4.4% (n = 360,000). AlphaScreen BAZ2B-H3K14Ac peptide displacement. Potency, µM (highest dose often 114 µM), without a hit: at the top dose activity change, negative = inhibition, usual class: inhibitors. AID 504333. Q9UIF8; further: on the % scale 0 is the no-effect control and ±100 the full control effect; nearly all actives have a fitted effect of over 60% in size
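In this displacement format the biotinylated H3(5-23) peptide acetylated at Lys14 serves as ligand at 50 nM, with BAZ2B at 50 nM in PBS pH 7.4 containing 0.01% Tween-20. Donor and acceptor beads are 10 ug/mL final.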
Numbers without * were called inactive; ? = inconclusive; · = no result shown; [ ] = remark or other dose. Sampled rows, rich in hits. Any-hit rate of the full collection: about 12%. The call rests on the fitted dose curve; in most records, active means well fitted curve in the direction sought with a large enough effect; inconclusive means small, poorly fitted or top-dose-only effect, or another doubt; inactive means no such curve, though single readings can be large; an effect the other way counts as inactive or inconclusive. Potency means the concentration at half of the fitted maximal effect.

SMILES	JMJD2A Tudor inh	G9a block	HP1b chromo inh	L3MBTL1 block	Sfp inh	BAZ2B inh
COc1ccc(CC(=O)NC2CC2)cc1OC	-22.4%	5.8%	56.0%	·	11.8%	-0.9%
COC(=O)CN1C(=O)[C@H]2[C@@H](c3ccc(C)o3)N3C(=O)CN(CC4CC4)C(=O)[C@@]3(C)[C@H]2C1=O	-29.3%	50.1µM*	43.6%	1.0%	?	-6.4%
CCOc1cccc(-c2nnc(SCC(=O)Nc3cc(OC)cc(OC)c3)n2N)c1	-9.8%	2.2%	45.7%	-4.1%	-5.2%	1.8%
Cc1c(N2CCCC2)cc2c(c1NC(=O)c1ccccc1Cl)C(C)(C)CC2(C)C	-33.8%	28.2µM*	6.2%	-22.2%	17.5%	-36.6%
O=C(CC1Nc2ccccc2NC1=O)Nc1ccc2c(c1)OCO2 (stereo not given)	-27.1%	12.6µM*	-16.1%	?	-13.1%	-14.4%
S=C(NNc1ccnc2cc(Cl)ccc12)Nc1ccc(Cl)cc1Cl	?	?	?	·	20µM*	?
O=C(Nc1ccccc1)N1CC2(CCN(C(=O)c3cc(C(F)(F)F)cc(C(F)(F)F)c3)CC2)C1	·	9.8%[12.7 µM]	·	·	0.9%	·
Cc1cc(C)n2nc(SCC(=O)Nc3cc(Cl)ccc3C)nc2n1	-2.6%	0.3%[59 µM]	16.5%	·	·	-12.0%
O=C1CN=C(Nc2ccccc2Cl)N1Cc1ccc2c(c1)OCO2	89.1µM*	?	69.5%	9.6%	9.3%	-8.5%
O=C(c1ccco1)N1CCN(C(=O)c2ccc(CS(=O)c3ccc(Cl)cc3)o2)CC1 (stereo not given)	-18.9%	-4.8%	51.2%	·	11.4%	-9.5%
O=C(O)/C=C/C(=O)NCCc1cccc(Cl)c1	2.9%	·	73.8%	11.5%	10.7%	4.0%
Oc1c(Br)cc(Br)cc1C=Nc1ccc2c(c1)OCCO2	-3.6%	-39.4%	49.7%	·	-17.3%	7.2%
Cc1cc(C)[n+](Cc2ccccc2)cc1C(N)=O	-0.7%	·	23.0%	·	·	·
O=S(=O)(c1ccccc1)c1nc(-c2cccs2)oc1NCC1CCCO1 (stereo not given)	?	31.6µM*	23.5%	-4.3%	56.2µM*	-5.0%
O=c1ccsc2ccccc12	-0.7%	·	14.4%	·	·	·
COc1ccc(OCC(=O)N(C)Cc2ccccc2)cc1	-17.2%	21.1%	39.9%	-3.4%	12.3%	3.3%
COc1ccc(Cl)cc1NC(=O)CSc1c2c(nc3ccccc13)CCC2	-30.0%	-0.3%[59 µM]	16.2%	·	·	·
CC(C)(C)c1cc(/C=N/O)cc(C(C)(C)C)c1O	-11.4%	-7.4%	33.6%	-5.1%	8.8%	-15.8%
Cc1ccc(C(=O)O)cc1-c1ccc(/C=C2\SC(=O)N(CC(=O)Nc3ccccc3)C2=O)o1	35.5µM*	7.08µM*	?	?	17.8µM*	22.4µM*
CC(C)C(=O)NC(=S)Nc1c(Cl)ccc2nsnc12	-1.4%	?	10.9%	-0.4%	-12.6%	-8.8%
Cc1ccc(NC(=O)c2ccc3nc(Cc4ccccc4)oc3c2)cc1F	-4.5%	-3.2%[59 µM]	21.9%[57 µM]	·	·	-0.5%
CCOc1cc(/C=N/NC(=O)c2c(-c3ccccc3)noc2C)ccc1O	-3.3%	28.3%	42.3%	·	6.3%	7.4%
CCNC(=O)/C(C#N)=C/c1c(N2CCN(c3ccc(OC)cc3)CC2)nc2c(C)cccn2c1=O	20µM*	39.8µM*	?	·	-6.5%	35.5µM*
Cc1cc(C)nc(SC/C=C/c2ccccc2)n1	95.6%	·	201.8%	22.0%	89.1µM*	13.9%
COc1cc(NC(=O)c2ccc(Cl)cc2)c(OC)cc1NC(=O)CN1CCCCC1	-33.1%[11.4 µM]	50.1µM*	?	-0.2%	8.2%	39.8µM*
SMILES	JMJD2A Tudor inh	G9a block	HP1b chromo inh	L3MBTL1 block	Sfp inh	BAZ2B inh
CCCCN(C(=O)c1cc2c(s1)CCC2)c1c(N)n(CC(C)C)c(=O)[nH]c1=O	-35.3%	2.5%[12.7 µM]	-6.3%	-8.7%	·	?
O=C(NN1C(=O)/C(=C/c2cccs2)SC1=S)c1ccncc1	-30.9%	44.7µM*	-13.3%	-12.8%	79.4µM*	-25.0%
Cc1ccccc1Nc1nnc(SCC(=O)c2ccc(O)cc2O)s1	-33.6%	8.91µM*	-7.2%	·	-12.2%	-33.8%
COc1ccccc1C(=O)Nc1ccc2oc(-c3ccc(F)cc3)nc2c1	-29.9%	-6.0%[12.7 µM]	22.5%	·	50.1µM*	-6.2%
Cc1ccc(NC2c3ncccc3C(=O)N2Cc2cccs2)cc1 (stereo not given)	14.1µM*	44.7µM*	-9.5%	·	-9.0%	·
COc1ccc(OC)c(NC(=O)NC2(C(F)(F)F)Oc3ccccc3O2)c1	-17.6%	7.94µM*	14.3%	-15.2%	-0.3%	-2.3%
CCc1nc(N2CCCC(C)C2)c2oc3ccccc3c2n1 (stereo not given)	20µM*	?	63.2%	71.1%	44.7µM*	56.9%
CN(Cc1ccccc1)C(=O)CN1CCN(C(c2ccccc2)c2ccccc2)CC1	-19.6%	-37.6%	-3.2%	-0.6%[11.4 µM]	-0.9%	-30.7%
CCSS(=O)(=O)c1cccc2cccnc12	1.12µM*	0.447µM*	?	-7.7%	20µM*	22.4µM*
N#Cc1c(N)[nH]c2ccc(Sc3ccccc3)cc12	-33.3%	·	4.5%	·	·	·
Cc1ccc(CSc2nc3nc(C)cc(C)n3n2)cc1	-9.1%	·	40.2%	4.1%	-7.3%	5.1%
